# Reference: PubChem BioAssay (EPA / NIEHS)
# Inconclusive results are not listed. The source made the active and inactive calls. Rule for the calls: active = hit-call score of the fitted dose curve at least 0.9, where 1 is the maximum; inconclusive = response in the unintended direction; inactive = score below 0.9.
# Legend:
# [1] = tested on: guinea pig Muscarinic, Peripheral (Mperiperal) Receptor, Non-selective Binding, gene 100379235; assay: NVS_GPCR_gMPeripheral_NonSelective: NovaScreen (NVS) G Protein-Coupled Receptor Assay for guinea pig Muscarinic, Peripheral (Mperiperal) Receptor, Non-selective Binding (AID 2283250)
# Outline: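 Screened in duplicate at 25 uM, hits retested in concentration series to 50 uM max, using bladder membrane radioligand displacement from guinea pig. Filtration and scintillation counting 1 h post-dose, fitted relative to DMSO.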
# [2] = molecular target: guinea pig Opioid, Kappa 1 Receptor (OpiateK), OPRK1 (gene 100135587) (UniProt P41144); assay: NVS_GPCR_gOpiateK: NovaScreen (NVS) G Protein-Coupled Receptor Assay for guinea pig Opioid, Kappa 1 Receptor (OpiateK) (AID 2283252);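 note: radioligand displacement from kappa opioid receptor in guinea pig cerebellar membranes; active means reduced radioligand binding relative to DMSO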
# Outline: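 Radioligand competition binding using guinea pig cerebellum membrane fraction; 2 h exposure; filter radiodetection. Single concentration 25 uM (duplicate), follow-up concentration-response for actives.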
# [3] = molecular target: human Dopamine Receptor D4.4 (DRD4.4), DRD4 (gene 1815) (UniProt P21917); assay: NVS_GPCR_hDRD4.4: NovaScreen (NVS) G Protein-Coupled Receptor Assay for human Dopamine Receptor D4.4 (DRD4.4) (AID 2283264)
# Outline: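 Filter-binding assay with a tritiated or iodinated ligand, cell-free receptor prepared from CHO, 1 hour. Loss of bound radioactivity versus DMSO; single 25 uM duplicate screen, then concentration-response for actives.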
# [4] = molecular target: human Adrenergic, Alpha 2c Receptor (Adra2C), ADRA2C (gene 152) (UniProt P18825); assay: NVS_GPCR_hAdra2C: NovaScreen (NVS) G Protein-Coupled Receptor Assay for human Adrenergic, Alpha 2c Receptor (Adra2C) (AID 2283259)
# Outline: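 Screened first in duplicate at 25 uM, with actives then run as concentration series. Membranes from Sf9 cells were exposed for 1 h, and displacement of radioligand was counted after filtration, using DMSO as baseline.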
# [5] = molecular target: human Serotonin, 5-Hydroxytryptamine Receptor 5A (5HT5A), HTR5A (gene 3361) (UniProt P47898); assay: NVS_GPCR_h5HT5A: NovaScreen (NVS) G Protein-Coupled Receptor Assay for human Serotonin, 5-Hydroxytryptamine Receptor 5A (5HT5A) (AID 2283251)
# Outline: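 Membranes from HEK293 cells, radioligand binding read by filtration and scintillation after 1 h. Single-concentration duplicate testing at 25 uM, then concentration-response for actives; positive-direction fitting relative to DMSO.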
# [6] = molecular target: human Serotonin, 5-Hydroxytryptamine Receptor 6 (5HT6), HTR6 (gene 3362) (UniProt P50406); assay: NVS_GPCR_h5HT6: NovaScreen (NVS) G Protein-Coupled Receptor Assay for human Serotonin, 5-Hydroxytryptamine Receptor 6 (5HT6) (AID 2283253)
# Outline: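 Filter scintillation counting of radioligand displacement from HEK293-expressed 5HT6, 1 hour post-dose, with loss of signal relative to DMSO. Single 25 uM duplicates first, with concentration series for confirmation.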
# [7] = molecular target: human Serotonin, 5-Hydroxytryptamine Receptor 7 (5HT7), HTR7 (gene 3363) (UniProt P34969); assay: NVS_GPCR_h5HT7: NovaScreen (NVS) G Protein-Coupled Receptor Assay for human Serotonin, 5-Hydroxytryptamine Receptor 7 (5HT7) (AID 2283255);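 note: hits reduce specific radioligand binding relative to DMSO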
# Outline: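 Filter-bound radioactivity counted after 1 h, with loss of specific radioligand binding fitted against DMSO. Membrane protein came from CHO cells expressing human 5HT7. Chemicals were tested first at 25 uM in duplicate, then in concentration series if active.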
# [8] = molecular target: human Adrenergic, Beta 1 Receptor (Adrb1), ADRB1 (gene 153) (UniProt P08588); assay: NVS_GPCR_hAdrb1: NovaScreen (NVS) G Protein-Coupled Receptor Assay for human Adrenergic, Beta 1 Receptor (Adrb1) (AID 2283258)
# Outline: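 Membranes/protein extracted from human neuroepithelioma cells, radioligand competition binding read by filtration and scintillation 2 h post-dose. Single 25 uM duplicate screen, then concentration-response follow-up; DMSO as negative control.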
# [9] = molecular target: human Dopamine Receptor D2 (DRD2), DRD2 (gene 1813) (UniProt P14416); assay: NVS_GPCR_hDRD2s: NovaScreen (NVS) G Protein-Coupled Receptor Assay for human Dopamine Receptor D2 (DRD2) (AID 2283266)
# Outline: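 Test compound (25 uM, duplicate in the primary screen; concentration series at follow-up) competed with radioligand for human DRD2 in CHO-derived membrane protein. Filter-based scintillation counting was done 1.5 hours after dosing, with loss of signal analysed against DMSO.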
# [10] = molecular target: human Adenosine A1 Receptor (AdoRA1), ADORA1 (gene 134) (UniProt P30542); assay: NVS_GPCR_hAdoRA1: NovaScreen (NVS) G Protein-Coupled Receptor Assay for human Adenosine A1 Receptor (AdoRA1) (AID 2283254)
# Outline: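 Each chemical is first tested twice at 25 uM, actives later in dilution series, against a radioligand bound to human cortex membranes; after 1 h, filter-retained counts are compared with DMSO controls, lower signal indicating displacement.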
# [11] = molecular target: human Adenosine A2a Receptor (AdoRA2a), ADORA2A (gene 135) (UniProt P29274); assay: NVS_GPCR_hAdoRA2a: NovaScreen (NVS) G Protein-Coupled Receptor Assay for human Adenosine A2a Receptor (AdoRA2a) (AID 2283256)
# Outline: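 Compounds screened in duplicate at 25 uM, with actives followed up in concentration series, for displacement of a radioligand from HEK293-derived receptor protein. Bound counts read by filter scintillation at 1.5 hours, DMSO as baseline.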
# [12] = molecular target: human Endothelin Receptor Type A (ETA), EDNRA (gene 1909) (UniProt P25101); assay: NVS_GPCR_hETA: NovaScreen (NVS) G Protein-Coupled Receptor Assay for human Endothelin Receptor Type A (ETA) (AID 2283265)
# Outline: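 Binding of radioligand to membrane protein extracted from SH-SY5Y cells was read by filtration and scintillation after 3 h. Compounds were screened at 25 uM in duplicate, with hits followed up in singleton concentration series to 50 uM.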
# [13] = molecular target: human Endothelin Receptor Type B (ETB), EDNRB (gene 1910) (UniProt P24530); assay: NVS_GPCR_hETB: NovaScreen (NVS) G Protein-Coupled Receptor Assay for human Endothelin Receptor Type B (ETB) (AID 2283267)
# Outline: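 Filter-based scintillation readout of radioligand displacement, 4 h, using membranes from human astrocytoma cells. Actives from a 25 uM duplicate screen were retested in concentration-response (top 50 uM) relative to DMSO baseline.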
# Chain of human Adrenergic, Beta 1 Receptor (Adrb1), ADRB1 (gene 153) (P08588 whole entry, looked up): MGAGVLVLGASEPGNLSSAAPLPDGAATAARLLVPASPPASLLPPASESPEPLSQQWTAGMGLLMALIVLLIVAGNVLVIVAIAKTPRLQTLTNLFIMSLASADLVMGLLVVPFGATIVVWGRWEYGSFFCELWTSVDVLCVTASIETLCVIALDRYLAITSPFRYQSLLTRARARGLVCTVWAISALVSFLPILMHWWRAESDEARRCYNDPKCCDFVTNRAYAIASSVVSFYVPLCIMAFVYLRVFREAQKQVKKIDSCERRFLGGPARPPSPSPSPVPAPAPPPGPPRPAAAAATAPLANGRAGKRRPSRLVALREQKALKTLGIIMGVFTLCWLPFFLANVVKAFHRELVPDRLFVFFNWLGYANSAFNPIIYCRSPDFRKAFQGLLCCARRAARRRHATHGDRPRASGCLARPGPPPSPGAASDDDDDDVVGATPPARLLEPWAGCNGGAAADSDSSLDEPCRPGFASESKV
# Chain of human Dopamine Receptor D4.4 (DRD4.4), DRD4 (gene 1815) (P21917 whole entry, looked up): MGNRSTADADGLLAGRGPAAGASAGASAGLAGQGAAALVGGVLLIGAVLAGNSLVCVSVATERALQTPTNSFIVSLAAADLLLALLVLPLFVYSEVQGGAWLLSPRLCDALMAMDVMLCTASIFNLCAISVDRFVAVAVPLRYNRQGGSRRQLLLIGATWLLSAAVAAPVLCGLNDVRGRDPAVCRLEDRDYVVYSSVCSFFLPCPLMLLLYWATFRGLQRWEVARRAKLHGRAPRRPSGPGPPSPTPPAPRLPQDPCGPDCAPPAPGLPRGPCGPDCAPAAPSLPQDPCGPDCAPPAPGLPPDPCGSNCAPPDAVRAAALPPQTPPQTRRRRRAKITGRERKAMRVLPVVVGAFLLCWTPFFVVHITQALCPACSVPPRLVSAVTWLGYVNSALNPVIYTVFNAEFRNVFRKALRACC
# Chain of guinea pig Opioid, Kappa 1 Receptor (OpiateK), OPRK1 (gene 100135587) (P41144 whole entry, looked up): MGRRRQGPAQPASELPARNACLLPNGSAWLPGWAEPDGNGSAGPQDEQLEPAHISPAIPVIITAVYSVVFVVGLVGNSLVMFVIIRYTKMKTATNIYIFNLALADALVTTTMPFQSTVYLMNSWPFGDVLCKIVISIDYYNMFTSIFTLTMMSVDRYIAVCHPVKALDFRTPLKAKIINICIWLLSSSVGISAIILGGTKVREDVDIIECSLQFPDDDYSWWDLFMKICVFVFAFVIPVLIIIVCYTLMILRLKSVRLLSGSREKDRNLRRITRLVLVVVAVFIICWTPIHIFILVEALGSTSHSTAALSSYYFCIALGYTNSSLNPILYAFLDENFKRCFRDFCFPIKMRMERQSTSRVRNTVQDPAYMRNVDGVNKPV
# Chain of human Adrenergic, Alpha 2c Receptor (Adra2C), ADRA2C (gene 152) (P18825 whole entry, looked up): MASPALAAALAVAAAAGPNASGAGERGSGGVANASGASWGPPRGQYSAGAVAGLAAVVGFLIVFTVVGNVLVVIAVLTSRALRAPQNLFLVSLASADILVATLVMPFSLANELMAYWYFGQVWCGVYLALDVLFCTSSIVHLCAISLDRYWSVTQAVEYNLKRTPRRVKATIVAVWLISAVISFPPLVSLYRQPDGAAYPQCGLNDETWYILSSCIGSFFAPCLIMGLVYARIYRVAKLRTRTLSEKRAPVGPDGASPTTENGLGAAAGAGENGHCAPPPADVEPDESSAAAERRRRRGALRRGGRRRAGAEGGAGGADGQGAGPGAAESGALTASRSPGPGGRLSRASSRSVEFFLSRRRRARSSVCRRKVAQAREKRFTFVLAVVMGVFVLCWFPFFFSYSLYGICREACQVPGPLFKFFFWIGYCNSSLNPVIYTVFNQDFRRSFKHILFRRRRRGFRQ
# Chain of human Serotonin, 5-Hydroxytryptamine Receptor 7 (5HT7), HTR7 (gene 3363) (P34969 whole entry, looked up): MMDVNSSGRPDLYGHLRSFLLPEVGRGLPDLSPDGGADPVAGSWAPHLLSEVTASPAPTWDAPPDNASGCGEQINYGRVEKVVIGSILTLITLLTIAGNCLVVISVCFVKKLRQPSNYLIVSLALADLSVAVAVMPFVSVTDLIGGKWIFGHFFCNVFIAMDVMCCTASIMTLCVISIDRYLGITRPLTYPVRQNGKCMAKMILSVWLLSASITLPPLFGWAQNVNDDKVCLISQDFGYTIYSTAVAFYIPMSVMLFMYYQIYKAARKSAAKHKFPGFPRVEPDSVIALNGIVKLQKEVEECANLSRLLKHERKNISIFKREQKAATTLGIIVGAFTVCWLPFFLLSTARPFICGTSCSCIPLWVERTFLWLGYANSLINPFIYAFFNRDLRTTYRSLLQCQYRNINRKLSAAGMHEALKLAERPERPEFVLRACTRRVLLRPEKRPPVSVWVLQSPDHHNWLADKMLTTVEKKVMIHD
# Chain of human Serotonin, 5-Hydroxytryptamine Receptor 6 (5HT6), HTR6 (gene 3362) (P50406 whole entry, looked up): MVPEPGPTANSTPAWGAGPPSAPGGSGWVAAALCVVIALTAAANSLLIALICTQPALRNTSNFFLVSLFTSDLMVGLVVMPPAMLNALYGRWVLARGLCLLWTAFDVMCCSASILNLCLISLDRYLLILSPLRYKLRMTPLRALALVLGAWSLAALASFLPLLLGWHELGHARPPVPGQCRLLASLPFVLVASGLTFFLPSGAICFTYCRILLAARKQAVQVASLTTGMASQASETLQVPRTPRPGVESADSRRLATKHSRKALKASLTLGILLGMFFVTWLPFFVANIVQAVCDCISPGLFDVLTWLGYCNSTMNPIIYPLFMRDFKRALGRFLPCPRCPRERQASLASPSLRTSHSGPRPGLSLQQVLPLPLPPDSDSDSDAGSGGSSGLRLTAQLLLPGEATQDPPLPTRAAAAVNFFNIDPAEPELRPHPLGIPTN
# Chain of human Adenosine A2a Receptor (AdoRA2a), ADORA2A (gene 135) (P29274 whole entry, looked up): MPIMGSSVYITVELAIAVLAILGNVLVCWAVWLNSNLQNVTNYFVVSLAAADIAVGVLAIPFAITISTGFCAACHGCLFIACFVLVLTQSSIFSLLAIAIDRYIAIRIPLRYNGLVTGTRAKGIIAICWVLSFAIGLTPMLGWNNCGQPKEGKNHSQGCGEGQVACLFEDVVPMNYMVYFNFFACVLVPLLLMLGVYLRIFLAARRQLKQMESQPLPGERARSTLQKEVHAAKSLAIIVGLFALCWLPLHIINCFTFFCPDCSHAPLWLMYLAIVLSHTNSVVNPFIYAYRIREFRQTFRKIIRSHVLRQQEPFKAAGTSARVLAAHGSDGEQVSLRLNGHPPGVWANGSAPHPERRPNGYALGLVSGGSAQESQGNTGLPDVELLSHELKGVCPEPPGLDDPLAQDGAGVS
# Chain of human Serotonin, 5-Hydroxytryptamine Receptor 5A (5HT5A), HTR5A (gene 3361) (P47898 whole entry, looked up): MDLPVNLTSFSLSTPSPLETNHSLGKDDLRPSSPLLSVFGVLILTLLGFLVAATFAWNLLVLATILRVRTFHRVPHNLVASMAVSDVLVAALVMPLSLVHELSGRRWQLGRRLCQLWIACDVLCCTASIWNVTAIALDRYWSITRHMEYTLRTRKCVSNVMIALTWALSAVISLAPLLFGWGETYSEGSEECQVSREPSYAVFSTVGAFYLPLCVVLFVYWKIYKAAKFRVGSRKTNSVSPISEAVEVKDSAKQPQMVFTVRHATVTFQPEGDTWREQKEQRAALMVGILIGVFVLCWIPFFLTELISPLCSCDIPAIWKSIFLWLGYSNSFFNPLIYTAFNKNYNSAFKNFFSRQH
# Chain of human Dopamine Receptor D2 (DRD2), DRD2 (gene 1813) (P14416 whole entry, looked up): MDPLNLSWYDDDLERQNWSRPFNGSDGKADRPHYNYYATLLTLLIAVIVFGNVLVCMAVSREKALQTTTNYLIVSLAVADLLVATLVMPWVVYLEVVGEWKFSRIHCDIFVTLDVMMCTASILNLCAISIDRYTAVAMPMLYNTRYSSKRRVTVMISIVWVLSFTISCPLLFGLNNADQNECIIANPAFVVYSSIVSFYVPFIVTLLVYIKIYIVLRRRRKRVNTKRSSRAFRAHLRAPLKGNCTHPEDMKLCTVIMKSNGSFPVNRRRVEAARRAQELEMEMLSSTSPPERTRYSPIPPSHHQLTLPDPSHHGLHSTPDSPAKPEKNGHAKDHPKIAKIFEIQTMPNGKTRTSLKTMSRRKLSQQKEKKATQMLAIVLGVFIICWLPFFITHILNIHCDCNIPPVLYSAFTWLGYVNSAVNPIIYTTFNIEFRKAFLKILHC
# Chain of human Endothelin Receptor Type B (ETB), EDNRB (gene 1910) (P24530 whole entry, looked up): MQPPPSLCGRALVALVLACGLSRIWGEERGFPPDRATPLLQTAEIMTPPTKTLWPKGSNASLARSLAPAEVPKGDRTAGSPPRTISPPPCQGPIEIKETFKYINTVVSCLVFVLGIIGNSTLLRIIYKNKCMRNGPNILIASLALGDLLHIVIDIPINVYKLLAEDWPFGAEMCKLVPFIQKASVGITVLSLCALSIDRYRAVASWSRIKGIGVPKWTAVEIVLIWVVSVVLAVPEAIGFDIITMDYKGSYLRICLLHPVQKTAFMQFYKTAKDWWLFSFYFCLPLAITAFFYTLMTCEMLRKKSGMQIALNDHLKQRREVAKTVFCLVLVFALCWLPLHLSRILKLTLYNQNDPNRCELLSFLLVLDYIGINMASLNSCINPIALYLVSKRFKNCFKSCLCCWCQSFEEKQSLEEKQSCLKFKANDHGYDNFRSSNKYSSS
# Chain of human Adenosine A1 Receptor (AdoRA1), ADORA1 (gene 134) (P30542 whole entry, looked up): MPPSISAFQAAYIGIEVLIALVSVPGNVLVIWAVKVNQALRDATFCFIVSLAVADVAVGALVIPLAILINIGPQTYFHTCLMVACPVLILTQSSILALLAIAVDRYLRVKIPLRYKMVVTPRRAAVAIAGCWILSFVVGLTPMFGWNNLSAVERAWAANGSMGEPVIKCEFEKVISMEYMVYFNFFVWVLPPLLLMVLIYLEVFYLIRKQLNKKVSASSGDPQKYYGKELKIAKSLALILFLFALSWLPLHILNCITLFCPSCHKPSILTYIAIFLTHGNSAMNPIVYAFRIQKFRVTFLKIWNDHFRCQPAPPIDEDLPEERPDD
smiles,measurement,setting,value
COc1ccc(S(=O)(=O)N2C(=O)[C@@](c3ccccc3OC)(N3C[C@H](O)C[C@H]3C(=O)N(C)C)c3cc(Cl)ccc32)c(OC)c1,AC50,[1],13.8 µM (active)
CCc1c(C(=O)NN2CCCCC2)nn(-c2ccc(Cl)cc2Cl)c1-c1ccc(Br)cc1,AC50,[2],9.97 µM (active)
same,outcome,[3],inactive
COCCOC[C@H](CC1(C(=O)NC2CCC(C(=O)O)CC2)CCCC1)C(=O)Oc1ccc2c(c1)CCC2 (stereo partly drawn),outcome,[2],inactive
CNC(=O)[C@H]1O[C@@H](n2cnc3c(NCc4cc(Cl)ccc4OCc4cc(C)no4)ncnc32)[C@H](O)[C@@H]1N,outcome,[4],inactive
CN1CCN(Cc2cc(-c3ccc4[nH]c(=O)oc4c3)co2)[C@@H](c2ccc(F)cc2)C1,outcome,[1],inactive
same,AC50,[5],9.14 µM (active)
same,outcome,[2],inactive
same,AC50,[6],2.5 µM (active)
same,AC50,[7],15.6 µM (active)
same,AC50,[8],22 µM (active)
same,AC50,[4],10.5 µM (active)
same,AC50,[3],14.2 µM (active)
same,outcome,[9],inactive
O=c1c(O)c(-c2ccc(O)c(O)c2)oc2cc(O)cc(O)c12,outcome,[10],inactive
same,AC50,[11],11.8 µM (active)
same,outcome,[3],inactive
Nc1ccc(S(=O)(=O)c2ccc(N)cc2)cc1,AC50,[6],1.2 µM (active)
same,outcome,[8],inactive
Cc1ccc2ncccc2c1,outcome,[8],inactive
CC(C)c1ccc(C(=O)N=C(N)N)cc1S(C)(=O)=O,AC50,[7],8.17 µM (active)
CCCCc1ccc2c(n1)[C@@H](c1ccc(OC)cc1C[C@H](C)C(=O)O)[C@H](C(=O)O)[C@H]2c1ccc2c(c1)OCO2,AC50,[12],0.00472 µM (active)
same,AC50,[13],0.00361 µM (active)
